Key:
Test in all cases: log2 ratio of Biotin-Ahx-Ub-VS probe labelling (compound/DMSO); higher = less target engagement, active = hit call of the paper (q ≤ 0.05, log2 ratio ≤ -1)
Settings in all cases: treatment time: 3 h
[1] = compound: CN(Cc1cccc(Br)c1)C(=O)CCl
Summary of the method: (§1)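 HEK293T lysate (495 µg per sample, in Tris/CHAPS/IGEPAL buffer with protease inhibitors) was treated in triplicate with compound at 50 or 200 µM or with DMSO for 3 h. It was then treated with Biotin-Ahx-Ub-VS (0.5 µM final) for 1 h. Labelled DUBs were NeutrAvidin-enriched, digested with LysC and trypsin, and run by diaPASEF LC-MS/MS. Median-normalised label-free quantities gave average log2 ratios compound/DMSO by unpaired t-test, using proteins with ≥2 unique peptides.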

[2] = compound: CN(Cc1cccc(OCc2ccccc2C)c1)C(=O)CCl
Summary of the method: as §1

[3] = compound: CN(Cc1ccccc1)C(=O)CCl
Summary of the method: as §1

[4] = compound: COc1ccc(CN(C)C(=O)CCl)cc1
Summary of the method: as §1

[5] = compound: COc1cccc(CN(CCCc2ccccc2)C(=O)CCl)c1
Summary of the method: as §1

[6] = compound: ClCC(=O)N1CCc2cc(Cl)c(Cl)cc2C1
Summary of the method: as §1

[7] = compound: ClCC(=O)N1CCc2nc(ncc2C1)-c1ccccc1
Summary of the method: as §1

[8] = compound: ClCC(=O)N1CCc2nocc2C1
Summary of the method: as §1

[9] = compound: ClCC(=O)N1CCc2scc(Br)c2C1
Summary of the method: as §1

[10] = compound: ClCC(=O)NC(C1CCCC1)c1cccs1
Summary of the method: as §1

[11] = compound: ClCC(=O)NC1CCCc2ccccc12
Summary of the method: as §1

[12] = compound: ClCC(=O)NC1CCOc2ccc(Cl)cc12
Summary of the method: as §1

[13] = compound: ClCC(=O)NC1CCSc2ccccc12
Summary of the method: as §1

[14] = compound: ClCC(=O)N[C@H]1CCCc2ccccc12
Summary of the method: as §1

[15] = compound: Fc1ccc(N2CCN(c3nc4c(CN(C(CCl)=O)CC4)cn3)CC2)cc1.Cl.Cl
Summary of the method: as §1

Measured: log2 ratio of Biotin-Ahx-Ub-VS probe labelling

EIF3F (UniProt O00303)
Chain of UniProt O00303 (O00303 whole entry): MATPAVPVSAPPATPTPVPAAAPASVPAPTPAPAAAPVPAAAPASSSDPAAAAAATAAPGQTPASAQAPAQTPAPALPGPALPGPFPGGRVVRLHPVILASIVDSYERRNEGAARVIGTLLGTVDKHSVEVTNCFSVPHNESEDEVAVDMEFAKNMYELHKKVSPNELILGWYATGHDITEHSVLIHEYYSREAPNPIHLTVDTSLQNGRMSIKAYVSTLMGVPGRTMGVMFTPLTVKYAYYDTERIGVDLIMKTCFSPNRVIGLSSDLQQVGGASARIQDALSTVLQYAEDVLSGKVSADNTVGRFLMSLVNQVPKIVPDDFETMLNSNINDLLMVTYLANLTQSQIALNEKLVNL
inactive: [1]; compound concentration: 50uM -0.146 | [1]; compound concentration: 200uM -0.0144 | [2]; compound concentration: 50uM -0.201 | [2]; compound concentration: 200uM 0.0399 | [3]; compound concentration: 50uM 0.12 | [3]; compound concentration: 200uM 0.117 | [4]; compound concentration: 50uM -0.317 | [4]; compound concentration: 200uM -0.0894 | [5]; compound concentration: 50uM -0.0548 | [5]; compound concentration: 200uM -0.0324 | [6]; compound concentration: 50uM -0.117 | [6]; compound concentration: 200uM -0.406 | [7]; compound concentration: 50uM -0.18 | [7]; compound concentration: 200uM 0.268 | [8]; compound concentration: 50uM -0.16 | [8]; compound concentration: 200uM 0.0551 | [9]; compound concentration: 50uM -0.352 | [9]; compound concentration: 200uM -0.162 | [10]; compound concentration: 50uM 0.0245 | [10]; compound concentration: 200uM -0.0374 | [11]; compound concentration: 50uM -0.228 | [11]; compound concentration: 200uM 0.0219 | [12]; compound concentration: 50uM -0.17 | [12]; compound concentration: 200uM 0.0998 | [13]; compound concentration: 50uM -0.0176 | [13]; compound concentration: 200uM 0.00311 | [14]; compound concentration: 50uM -0.292 | [14]; compound concentration: 200uM 0.0431 | [15]; compound concentration: 50uM 0.028 | [15]; compound concentration: 200uM 0.0109

UniProt Q5T2D3
Chain of UniProt Q5T2D3 (Q5T2D3 whole entry): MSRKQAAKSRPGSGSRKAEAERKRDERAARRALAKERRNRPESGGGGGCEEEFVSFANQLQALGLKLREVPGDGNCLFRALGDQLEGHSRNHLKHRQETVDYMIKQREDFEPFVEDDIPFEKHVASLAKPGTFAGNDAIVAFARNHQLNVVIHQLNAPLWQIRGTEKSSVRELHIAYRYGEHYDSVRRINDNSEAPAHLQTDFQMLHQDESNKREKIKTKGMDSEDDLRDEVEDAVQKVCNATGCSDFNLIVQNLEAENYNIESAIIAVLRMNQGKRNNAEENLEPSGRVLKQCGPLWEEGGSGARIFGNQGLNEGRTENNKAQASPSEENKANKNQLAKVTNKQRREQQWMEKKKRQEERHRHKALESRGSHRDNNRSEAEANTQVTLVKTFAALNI
inactive: [1]; compound concentration: 50uM 0.00241 | [1]; compound concentration: 200uM -0.212 | [2]; compound concentration: 50uM -0.549 | [2]; compound concentration: 200uM -0.332 | [3]; compound concentration: 50uM -0.381 | [3]; compound concentration: 200uM -0.198 | [4]; compound concentration: 50uM -0.229 | [4]; compound concentration: 200uM 0.0599 | [5]; compound concentration: 50uM -0.157 | [5]; compound concentration: 200uM -0.202 | [6]; compound concentration: 50uM 0.0943 | [6]; compound concentration: 200uM -0.112 | [7]; compound concentration: 50uM 0.0194 | [7]; compound concentration: 200uM -0.186 | [8]; compound concentration: 50uM -0.173 | [8]; compound concentration: 200uM -0.329 | [9]; compound concentration: 50uM -0.0373 | [9]; compound concentration: 200uM 0.0195 | [10]; compound concentration: 50uM -0.0592 | [10]; compound concentration: 200uM -0.12 | [11]; compound concentration: 50uM -0.177 | [11]; compound concentration: 200uM 0.0818 | [12]; compound concentration: 50uM -0.361 | [12]; compound concentration: 200uM -0.177 | [13]; compound concentration: 50uM -0.0329 | [13]; compound concentration: 200uM -0.156 | [14]; compound concentration: 50uM -0.0344 | [14]; compound concentration: 200uM -0.199 | [15]; compound concentration: 50uM -0.00755 | [15]; compound concentration: 200uM -0.416

From the supplement of paper PMC11732987, “Enantioselective OTUD7B fragment discovery through chemoproteomics screening and high-throughput optimisation” (Communications Chemistry, 2025)
